Reference: ChEMBL document CHEMBL1201862, “PubChem BioAssay data set” (2004)
Screen size: about 55,000 sequences; about 2,800 (5.1%) were called active. Rule as the data show it: active = GI50 up to about 1.1 µM and inactive = higher. Only a sample is shown. Measured potencies and affinities stand elsewhere.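 A five-concentration, 48-hour dose response in 96-well plates underlies each endpoint, interpolated linearly between surrounding concentrations. GI50 marks 50% less growth.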

Each substance was assayed on SK-MEL-2 (assay: NCI tumour cell line growth inhibition, 48 h).

Q: Which GI50 does the source give for “[Bis(aminomethyl)pentamethylenesilane]tetrachloropaltinum(IV), CHEMBL2146204” here?
A: 5.71 µM

Q: How did the GI50 turn out when “[Bis(aminomethyl)dimethylsilane]tetrachloroplatinum(IV), CHEMBL2146190” was run?
A: 19.1 µM

Q: With “[Bis(aminomethyl)tetramethylenesilane]dichloropaltinum(II), CHEMBL2146205” as the substance, how does the GI50 read?
A: 30.9 µM

Q: With “[Bis(aminomethyl)dimethylsilane]dichloroplatinum (II), CHEMBL2146201” as the substance, how does the GI50 read?
A: 65.5 µM

Q: For “[Bis(aminomethyl)ethylmethylsilane]tetrachloroplatinum(IV), CHEMBL2146192”, which GI50 is on record?
A: 5.5 µM

Q: For CISPLATIN, CHEMBL11359, which GI50 is on record?
A: 5.07 µM

Q: How did the GI50 turn out when “mu-(1,7-nanodiamine-N,N')bis-(cis-aminedichloroplatimum (II)), CHEMBL2146215” was run?
A: 38.9 µM

Q: Which GI50 does the source give for “[Bis(aminomethyl)tetramethylenesilane]tetrachloropaltinum(IV), CHEMBL2146189” here?
A: 6.64 µM

Q: With “[Bis(aminomethyl)diethylsilane]tetrachloroplatinum(IV), CHEMBL2146203” as the substance, how does the GI50 read?
A: 3.1 µM

Q: Which GI50 does the source give for “[Bis(aminomethyl)pentamethylenesilane]dichloropaltinum(II), CHEMBL2146202” here?
A: 7.57 µM

Q: Which GI50 does the source give for “cis-Bis[[(trimethylsilyl)methyl]amino]tetrachloroplatinum(IV), CHEMBL2146191” here?
A: 2.88 µM
